From PubChem BioAssay (EPA / NIEHS) come the findings set out here.

The structures appear in SMILES notation. “And” between values parts separate entries of the source, which are not always exact repeats. Equal values may be shown once. Some structures have more than one record in an assay (separate samples or runs), and their calls can disagree. The source made the active and inactive calls. The calls were made as follows: active = hit-call score of the fitted dose curve at least 0.9, where 1 is the maximum; inactive = score below 0.9.

Broad substrate specificity ATP-binding cassette transporter ABCG2 (Homo sapiens), sequence (Q9UNQ0 whole entry, looked up): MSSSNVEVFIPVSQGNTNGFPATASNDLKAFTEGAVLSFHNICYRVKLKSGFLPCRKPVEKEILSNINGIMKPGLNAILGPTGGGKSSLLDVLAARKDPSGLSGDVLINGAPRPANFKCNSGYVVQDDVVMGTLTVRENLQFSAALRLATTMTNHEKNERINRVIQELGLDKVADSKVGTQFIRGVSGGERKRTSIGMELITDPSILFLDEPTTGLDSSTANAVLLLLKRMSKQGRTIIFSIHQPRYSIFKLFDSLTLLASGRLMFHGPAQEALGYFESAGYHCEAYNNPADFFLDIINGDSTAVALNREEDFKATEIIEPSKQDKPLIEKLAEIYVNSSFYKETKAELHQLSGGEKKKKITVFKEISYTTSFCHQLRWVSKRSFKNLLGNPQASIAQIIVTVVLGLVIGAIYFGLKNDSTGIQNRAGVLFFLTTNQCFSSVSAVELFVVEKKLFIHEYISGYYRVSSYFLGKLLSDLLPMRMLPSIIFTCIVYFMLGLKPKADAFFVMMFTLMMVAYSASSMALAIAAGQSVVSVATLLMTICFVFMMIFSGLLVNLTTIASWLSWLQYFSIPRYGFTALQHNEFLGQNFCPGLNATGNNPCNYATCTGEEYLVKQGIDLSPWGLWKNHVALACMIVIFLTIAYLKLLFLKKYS

Read-out in the assay: Broad substrate specificity ATP-binding cassette transporter ABCG2 (Homo sapiens) (UniProt Q9UNQ0)
Nature of the assay: LTEA_HepaRG_ABCG2: Life Technologies and Expression Analysis (LTEA) Assay for ABC Transporter (ABCG2) using HepaRG (AID 2283465). The note with it: mRNA level, 48 h; actives raise or lower the signal. How it is done:
LTEA_HepaRG is a cell based, multiplexed-readout assay that uses HepaRG, a human liver cell line, with measurements taken at 48 hours after chemical dosing on a 96-well plate.LTEA_HepaRG_ABCG2 is one of 102 assay component(s) measured in the LTEA HepaRG cell culture assay. It is a marker of Steatosis/NR mediated transport.Data from the assay component LTEA_HepaRG_ABCG2 was analyzed into 1 endpoint. This assay endpoint, LTEA_HepaRG_ABCG2, was analyzed with bidirectional fitting relative to DMSO as the negative control and baseline of activity. Using a type of inducible reporter, measures of mRNA induction for gain or loss-of-signal activity can be used to understand regulation of transcription factor activity. To generalize the intended target to other relatable targets, this assay endpoint is annotated to the transporter intended target family, where the subfamily is ABC transporter.
A total of 1060 chemcials from the ToxCast library were tested in eight-point concentration-response experiments. Cell culture and cytotoxicity assays were conducted at Thermo Fisher Scientific's Custom Services facility (Madison, WI). A single lot of human HepaRG cells (Thermo Fisher Scientific, Frederick, MD) was used for the cell culture experiments. 96-well format collagen type I coated plates of human HepaRG cells were prepared using established methods. Briefly, cryopreserved HepaRG cells were thawed, plated at a density of approximately 100,000 cells/well in HepaRG Thaw, Plate, and General Purpose media (HPRG770, Thermo Fisher Scientific), and incubated for 48 hours. 0.5% DMSO was selected as vehicle control to balance the requisite need of DMSO in HepaRG cultures to maintain differentiation (for example, baseline metabolism, proportions of hepatocytes vs. cholangiocytes), while enabling further hepatic receptor pathway activation (for example, PXR and CAR) in response to chemical exposure. 48 hours after plating, the culture medium was replaced with HepaRG Serum-Free Incudtion Media. Cells were exposed to each test chemical in duplicate and maintained in CO2 incubators for another 48 hours. Chemical plates were thawed to room temperature and 200x concentrations of treatment groups were prepared. 8-point conentration-reponse curves were made with the highest exposure at 100 uM, followed by half-log dilutions, all in 0.5% DMSO. Each test plate contained variouse controls, induction positive controls (1mM phenobarbital), cytotoxicity positive controls ([…] aflatoxin B1), vehicle controls (0.5% DMSO), and total lysis controls (0.5% DMSO). Cell morphology images were taken using an Essen IncuCyte FLR automated microscope, with six 96-well plates imaged in about 24 minutes. Images were captured and exported and JPEG files. Spent culture media was transfered to black-well plates for the LDH assay, and remaining media was sorted at -80 C for later use. Cells were treated with RLT buffer and frozen until shipped for gene expression analysis. Total RNA was isolated from the cell suspension in 75 uL of Buffer RLT (Qiagen, Germantown, MD 20874) by Quintiles/Expression Analysis (Durham, NC) using a custom isolation procedure. Total RNA from each plate well was transferred to a preamplification plate. Fluidigm's 96.96 Dynamic ArrayTM (Fluidigm, Amsterdam, the Netherlands) technology was used for gene expression analyses by quantitative reverse transcription polymerase chain reaction (qRT-PCR, performed by Quintiles/Expression Analysis, Durham, NC)89. Standard TaqManTM Assays (Applied Biosystems/ThermoFisher Scientific, Foster City, CA) were used to assess the expression of 93 genes selected based on their selectivity and sensitivity to important hepatic receptors known to be modulated by environmental chemicals; importance in human hepatocyte functionality; and hepatotoxicity. […]
As for `CCC(C)(C)C(=O)OC1=C(c2ccc(Cl)cc2Cl)C(=O)OC12CCCCC2`, the molecule was classed as inactive. The AC50 is the concentration at which the activity in the assay is half-maximal. Regarding `CCC(C)(NC(=O)c1cc(Cl)c(C)c(Cl)c1)C(=O)CCl` (stereo not given), the AC50 is 12.2 µM (active). With `CC(C)(C)C(O)C(Oc1ccc(Cl)cc1)n1cncn1` (stereo not given), the call was inactive.

On to `CCOCN(C(=O)CCl)c1c(C)cccc1CC`, for which the molecule was called inactive. On the same count and under the same terms, the same measure for `CC(C)OC(=O)Nc1cccc(Cl)c1`: “inactive”. The same measure, in the same setting: then `CC(C)(C)C(O)/C(=C\c1ccc(Cl)cc1Cl)n1cncn1` (stereo not given), with “inactive”.

Regarding `O=[N+]([O-])c1c(Cl)c(Cl)c(Cl)c(Cl)c1Cl`, the molecule was classed as inactive. The same measure, in the same setting: the same measure for `CCN(CC)C(=O)SCc1ccc(Cl)cc1`: “inactive”. Turning to `CCC(C)Nc1c([N+](=O)[O-])cc(C(C)(C)C)cc1[N+](=O)[O-]` (stereo not given), the AC50 is 22 µM (active).

For the molecule `CNC(=O)CSP(=S)(OC)OC`, the molecule was classed as inactive. For the molecule `O=S(=O)(O)C(F)(F)C(F)(F)C(F)(F)C(F)(F)C(F)(F)C(F)(F)C(F)(F)C(F)(F)F`, the concentration at half-maximal activity (AC50) is 14.4 µM (active) and 7.01 µM (active); the molecule was called inactive.

Regarding `O=C(O)C(F)(F)C(F)(F)C(F)(F)C(F)(F)C(F)(F)C(F)(F)C(F)(F)F`, the outcome was inactive.

`CCCN(CCOc1c(Cl)cc(Cl)cc1Cl)C(=O)n1ccnc1`: the concentration at half-maximal activity (AC50) is 10.8 µM (active). Take `O=C1c2ccccc2C(=O)N1SC(Cl)(Cl)Cl`: the outcome was inactive.

As to `O=C(Nc1ccccc1)Nc1cnns1`, the result was inactive.

Take `O=C(O)COc1ccc(Cl)cc1Cl`: the molecule was called inactive. Regarding `ClC1C(Cl)C(Cl)C(Cl)C(Cl)C1Cl` (stereo not given), the molecule was called inactive and the AC50 was 3.28 µM (active).

As for `CC(C)N(C(=O)COc1nnc(C(F)(F)F)s1)c1ccc(F)cc1`, the molecule was classed as inactive. Consider `CC1(c2ccc(Oc3ccccc3)cc2)OC(=O)N(Nc2ccccc2)C1=O` (stereo not given), for which the half-maximal activity concentration (AC50) was 13.2 µM (active). Take `CN1CSC(=S)N(C)C1`: the molecule was called inactive. On the same count and under the same terms, then `COP(=S)(OC)Oc1ccc([N+](=O)[O-])cc1`, with “inactive”; and `CCCN(CCC)c1c([N+](=O)[O-])cc(C(F)(F)F)cc1[N+](=O)[O-]`, with “inactive”; and `CNC(=O)Oc1ccccc1OC(C)C`, with “inactive”.

For `CC1(C)C(C=C(Cl)Cl)C1C(=O)OC(C#N)c1ccc(F)c(Oc2ccccc2)c1` (stereo not given), the concentration at half-maximal activity (AC50) is 21.4 µM (active). Take `O=[N+]([O-])/N=C1\NCCN1Cc1ccc(Cl)nc1`: the AC50 is 35.3 µM (active). Same read-out and setting: the same measure for `CC[C@H](C)[C@H]1O[C@]2(C=C[C@@H]1C)C[C@@H]1C[C@@H](C/C=C(\C)[C@@H](O[C@H]3C[C@H](OC)[C@@H](O[C@H]4C[C@H](OC)[C@@H](O)[C@H](C)O4)[C@H](C)O3)[C@@H](C)/C=C/C=C3\CO[C@@H]4[C@H](O)C(C)=C[C@@H](C(=O)O1)[C@]34O)O2` (tested in a mixture with another compound): 13.7 µM (active); for `C[C@H]1[C@H](c2ccc(Cl)cc2)SC(=O)N1C(=O)NC1CCCCC1`: 39.7 µM (active). Turning to `N#Cc1c(Cl)c(Cl)c(Cl)c(C#N)c1Cl`, the call was inactive. Still for that read-out and setting: the same measure for `N#CN`: “inactive”. Take `CCc1ccc(C(=O)NN(C(=O)c2cc(C)cc(C)c2)C(C)(C)C)cc1`: the AC50 is 50 µM (active).

In the case of `CNC(=O)Oc1cccc(N=CN(C)C)c1`, the molecule was classed as inactive. Still for that read-out and setting: then `CNC(=O)/C=C(\C)OP(=O)(OC)OC`, with “inactive”. Same read-out and setting: then `Oc1cc(Cl)ccc1Oc1ccc(Cl)cc1Cl`, with “inactive”. Turning to `O=C(O)CCCOc1ccc(Cl)cc1Cl`, the half-maximal activity concentration (AC50) was 11.6 µM (active).

With `OCCOc1ccccc1`, the call was inactive.

Turning to `O=C(NC(=O)c1c(F)cccc1F)Nc1ccc(OC(F)(F)C(F)OC(F)(F)F)c(Cl)c1` (stereo not given), the molecule was classed as inactive. For `CCOC1Oc2ccc(OS(C)(=O)=O)cc2C1(C)C` (stereo not given), the AC50 was 28.2 µM (active).

Consider `COc1nn(CSP(=S)(OC)OC)c(=O)s1`, for which the result was inactive.
